RAD52 anneal inh – inhibitors of human RAD52 DNA annealing; recombinant RAD52 DNA annealing, FRET fluorescence; inhibition, % at 18.7 µM; 360,000 tested, 0.46% active; AID 651710;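 active = every replicate showing at least 50% inhibition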
Casp6 inh – caspase-6 (human) enzyme inhibition; P55212; purified caspase-6, Z-VEID-R110 cleavage fluorescence; inhibition, % at 12.5 µM; 350,000 tested, 0.53% active; AID 686996;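 active = mean inhibition across replicates at least about 35%, with every replicate also reaching that limit, limit read from the data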;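 also: 0% = median of neutral control wells and 100% = no fluorescence left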
Target sequence (P55212 24-179 limits assumed): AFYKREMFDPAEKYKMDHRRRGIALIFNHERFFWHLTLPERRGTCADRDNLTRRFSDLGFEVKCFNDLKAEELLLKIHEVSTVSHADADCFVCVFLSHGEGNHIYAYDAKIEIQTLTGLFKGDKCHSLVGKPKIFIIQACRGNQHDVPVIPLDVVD
Target sequence (P55212 194-293 limits assumed): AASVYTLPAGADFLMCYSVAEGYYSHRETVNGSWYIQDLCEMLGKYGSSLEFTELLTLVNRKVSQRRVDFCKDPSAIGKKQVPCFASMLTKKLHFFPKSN
NSD2 inh – blocks human histone methyltransferase NSD2; O96028; 310,000 tested, 0.54% active; AID 743445; NSD2 peptide methylation, AlphaScreen, 120 min; inhibition, % at 12.5 µM; in the data active = inhibition above about 50%
MLL AF4-AF9 inh – blocks AF4 peptide binding to human AF9; AlphaScreen, biotin-AF4 peptide binding to FLAG-AF9; P42568; AID 651704; 350,000 tested, 0.47% active; inhibition, % at 10 µM;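 active = every replicate reaching a set inhibition limit, whatever the replicate mean, cut at about 25% in these data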;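 also: 0% = plate neutral control median and 100% = total signal loss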
rRNA inh HTS – selective bacterial rRNA inhibition in E. coli | E. coli WT GFP vs humanized-ribosome RFP mutants, fluorescence, 24 h; active compounds read low; DMSO median 0, no signal -100 | 350,000 tested, 1.6% active | GFP signal change (wild-type ribosome), % (concentration not given with the values);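 active = significant combined selectivity score with lowered wild-type GFP, culture density cut under 30%, mutant RFP and density less affected; inactive = any of these conditions unmet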
* hit, by the source's call. The list is not random: actives were taken first. Their share in the collection is about 2.5%.

Results for O=C(C[C@H]1CC[C@H]2[C@@H](COC[C@H](O)CN2S(=O)(=O)c2ccc(F)cc2)O1)NCC1CCCCC1 ?
RAD52 anneal inh: 66*; Casp6 inh: 0; MLL AF4-AF9 inh: 28*; rRNA inh HTS: -3

What do the screens show for `O=C(O)C1CC(=O)N(Cc2ccccc2)C1` (centres undefined)?
NSD2 inh: -3

What do the screens show for `CCOC(=O)NC(N(O)c1cccc(Cl)c1)C(Cl)(Cl)Cl` (centres undefined)?
RAD52 anneal inh: -15; Casp6 inh: -6; NSD2 inh: -1; MLL AF4-AF9 inh: 2; rRNA inh HTS: -28*

Results for CC(Sc1nc2ccccc2n1C)C(=O)Nc1ccc(N2CCOCC2)cc1 (centres undefined) ?
RAD52 anneal inh: -3; Casp6 inh: -1; NSD2 inh: -1; MLL AF4-AF9 inh: 5; rRNA inh HTS: -23*

How did CO[C@@H]1CN(C)C(=O)c2ccc(NC(=O)Nc3c(C)noc3C)cc2OC[C@H](C)NC[C@H]1C do in these assays?
RAD52 anneal inh: 11; MLL AF4-AF9 inh: -2; rRNA inh HTS: 6

Results for CC1CN(S(=O)(=O)c2cccc(C(=O)N=c3sccn3C)c2)CC(C)O1 (centres undefined) ?
RAD52 anneal inh: -6; Casp6 inh: 0; NSD2 inh: -3; MLL AF4-AF9 inh: inconclusive; rRNA inh HTS: -21*

What do the screens show for `CCNC(=O)C[C@H]1CC[C@H]2[C@@H](COC[C@@H](O)CN2C(=O)c2cc(Cl)cc(Cl)c2)O1`?
RAD52 anneal inh: -1; Casp6 inh: 1; MLL AF4-AF9 inh: -6; rRNA inh HTS: -2

What do the screens show for `C[C@@H]1CCCCO[C@H](CN(C)CC2CCCCC2)[C@H](C)CN([C@H](C)CO)C(=O)c2cc(NC(=O)Nc3ccc4c(c3)OCO4)ccc2O1`?
RAD52 anneal inh: 14; Casp6 inh: 3; MLL AF4-AF9 inh: -17; rRNA inh HTS: -27

What do the screens show for `CCCn1nc([N+](=O)[O-])c(C(C#N)c2nc3ccccc3s2)c(Cl)c1=O` (centres undefined)?
NSD2 inh: 52*

What do the screens show for `COc1ccccc1NCC(=O)N/N=C/c1c(O)ccc2ccccc12`?
RAD52 anneal inh: -58; Casp6 inh: -1; NSD2 inh: -1; MLL AF4-AF9 inh: -1; rRNA inh HTS: 7

What do the screens show for `Cc1ccc(S(=O)(=O)N2CCN(Cc3cccc(F)c3)CC2)cc1`?
RAD52 anneal inh: 2; Casp6 inh: 0; NSD2 inh: -3; MLL AF4-AF9 inh: -7; rRNA inh HTS: -28*

What do the screens show for `CCc1ccc2[nH]c(=O)c(C(c3nnnn3Cc3ccccc3)N3CCOCC3)cc2c1` (centres undefined)?
NSD2 inh: 0

Results for C[n+]1c2n(c3ccccc31)N=C(c1ccccc1)CS2 ?
RAD52 anneal inh: 9; Casp6 inh: 19; NSD2 inh: 2; MLL AF4-AF9 inh: -2; rRNA inh HTS: 5

Results for COc1cc([N+](=O)[O-])ccc1NC(=S)NNC(=O)CCC(=O)Nc1ccccc1Cl ?
RAD52 anneal inh: -14; Casp6 inh: 4; NSD2 inh: 18; MLL AF4-AF9 inh: -1; rRNA inh HTS: -17*

Results for CO[C@@H]1CN(C)C(=O)c2ccc(NS(=O)(=O)C3CCCCC3)cc2OC[C@@H](C)NC[C@@H]1C ?
RAD52 anneal inh: 2; Casp6 inh: 2; MLL AF4-AF9 inh: -1; rRNA inh HTS: 1

What do the screens show for `COc1ccc2nc(C)cc(SCC(=O)O)c2c1`?
RAD52 anneal inh: -2; Casp6 inh: 2; NSD2 inh: 0; rRNA inh HTS: 11

What do the screens show for `CCCCn1c(N)c(S(=O)(=O)c2ccc(C)cc2)c2nc3ccccc3nc21`?
RAD52 anneal inh: -97; Casp6 inh: 0; NSD2 inh: -2; MLL AF4-AF9 inh: -2; rRNA inh HTS: -7

What do the screens show for `Cc1ccccc1C(=O)Nc1nnc(-c2ccncc2)o1`?
RAD52 anneal inh: -17; Casp6 inh: 5; NSD2 inh: -1; MLL AF4-AF9 inh: 0; rRNA inh HTS: -33*

How did Cc1ccsc1C(=O)OCC(=O)N(Cc1ccccc1)C(C)C do in these assays?
RAD52 anneal inh: -9; Casp6 inh: -1; NSD2 inh: -4; MLL AF4-AF9 inh: -2; rRNA inh HTS: -30*

What do the screens show for `COc1ccccc1C(=O)Nc1ccc(S(=O)(=O)N2CCCCC2c2cccnc2)cc1` (centres undefined)?
RAD52 anneal inh: -10; Casp6 inh: 1; NSD2 inh: -1; MLL AF4-AF9 inh: 0; rRNA inh HTS: -22*

What do the screens show for `CC(=O)c1sc(NC(=O)c2ccccc2)nc1-c1ccccc1`?
RAD52 anneal inh: -12; Casp6 inh: 1; NSD2 inh: -2; MLL AF4-AF9 inh: 0; rRNA inh HTS: -20*

What do the screens show for `O=C1C(=Cc2ccco2)CCCC1=Cc1ccco1`?
RAD52 anneal inh: -36; Casp6 inh: 72*; NSD2 inh: 22; MLL AF4-AF9 inh: 16; rRNA inh HTS: 15

What do the screens show for `COCC(=O)N1[C@H](CO)[C@@H](c2ccccc2)C12CN(C(=O)NC1CCCC1)C2`?
RAD52 anneal inh: -10; Casp6 inh: 1; MLL AF4-AF9 inh: -4; rRNA inh HTS: -2

How did Cn1c(N)c(C#N)c2c(c1=S)COC(C)(C)C2 do in these assays?
NSD2 inh: -4

What do the screens show for `COc1cccc(C(=O)Nc2ccc3c(c2)C(=O)N(C)C[C@@H](OC)[C@H](C)CN[C@@H](C)CO3)c1`?
RAD52 anneal inh: -6; Casp6 inh: -1; MLL AF4-AF9 inh: 0; rRNA inh HTS: 1

What do the screens show for `COCC(=O)N(C)C[C@H]1Oc2cc(C#CCC(C)C)ccc2S(=O)(=O)N([C@@H](C)CO)C[C@@H]1C`?
RAD52 anneal inh: -2; Casp6 inh: 1; MLL AF4-AF9 inh: 4; rRNA inh HTS: -2

Results for COc1ccc(C(=O)N2c3cc4c(cc3C(C)=CC2(C)C)OCO4)cc1 ?
NSD2 inh: 6; MLL AF4-AF9 inh: 32*

How did O=C(NCC(F)(F)F)[C@@H]1[C@@H](CO)[C@@H]2Cn3c(ccc(-c4cccnc4)c3=O)[C@H]1N2Cc1ccccc1 do in these assays?
RAD52 anneal inh: -8; Casp6 inh: -2; MLL AF4-AF9 inh: -1; rRNA inh HTS: -1

Results for C#CCN1C(=O)S/C(=C\c2ccc(-c3ccc(C(=O)O)cc3C)o2)C1=O ?
RAD52 anneal inh: -68; Casp6 inh: 58*; NSD2 inh: 12; MLL AF4-AF9 inh: -3; rRNA inh HTS: -7

Results for C[C@@H]1CN([C@H](C)CO)C(=O)c2cc(NC(=O)CCN3CCOCC3)ccc2O[C@@H]1CN(C)Cc1ccc(Cl)c(Cl)c1 ?
RAD52 anneal inh: -7; Casp6 inh: 3; MLL AF4-AF9 inh: 1; rRNA inh HTS: 2

What do the screens show for `CO[C@H]1CN(C)C(=O)c2cc(NC(=O)NC(C)C)ccc2OC[C@@H](C)N(C(=O)C2CCC2)C[C@@H]1C`?
RAD52 anneal inh: 1; MLL AF4-AF9 inh: -3; rRNA inh HTS: 3

Results for COCCN=c1scc(-c2cccs2)n1/N=C/c1ccc(O)c(O)c1O ?
RAD52 anneal inh: -13; Casp6 inh: 15; MLL AF4-AF9 inh: 53*; rRNA inh HTS: 6
